Assay results as given in the supplement of paper PMC3334620.
The full ranking holds about 33,000 sequences; the median of “E-score (-0.5 to 0.5)” is about -0.015, and the highest 2% start at about 0.3. The list comes from a sample in which the highest values are over-represented; it also holds similar and randomly drawn sequences.

Target: T1, Abf1 (UniProt P14164)
T1 sequence: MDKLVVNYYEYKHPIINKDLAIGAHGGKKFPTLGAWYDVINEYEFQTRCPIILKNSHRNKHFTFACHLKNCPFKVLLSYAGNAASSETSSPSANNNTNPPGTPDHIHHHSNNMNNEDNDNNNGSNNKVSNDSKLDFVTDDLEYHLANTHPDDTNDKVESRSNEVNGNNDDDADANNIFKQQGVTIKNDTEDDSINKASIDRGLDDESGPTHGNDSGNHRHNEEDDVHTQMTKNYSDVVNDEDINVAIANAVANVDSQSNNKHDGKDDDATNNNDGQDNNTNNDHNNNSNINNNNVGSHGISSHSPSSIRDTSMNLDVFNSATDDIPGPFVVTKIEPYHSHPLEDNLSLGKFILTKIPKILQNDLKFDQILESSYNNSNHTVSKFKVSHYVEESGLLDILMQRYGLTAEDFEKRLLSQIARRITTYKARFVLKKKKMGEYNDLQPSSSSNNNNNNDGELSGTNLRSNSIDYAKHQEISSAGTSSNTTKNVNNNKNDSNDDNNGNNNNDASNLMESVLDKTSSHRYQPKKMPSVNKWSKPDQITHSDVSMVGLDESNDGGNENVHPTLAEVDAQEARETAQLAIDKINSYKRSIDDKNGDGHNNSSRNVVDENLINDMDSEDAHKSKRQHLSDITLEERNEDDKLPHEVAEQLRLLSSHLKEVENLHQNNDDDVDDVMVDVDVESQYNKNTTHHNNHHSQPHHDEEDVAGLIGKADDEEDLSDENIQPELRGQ
Test: PBM E-score (8-mer binding enrichment) (E-score (-0.5 to 0.5)); higher = stronger / more preferred TF binding
Conditions: protein concentration: 200 nM; construct: GST-full length
Description: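 Universal 'all 10-mer' protein binding microarrays (Agilent AMADID 015681) probed with GST-tagged S. cerevisiae TFs (full-length or DBD) made by in vitro transcription/translation (PURExpress), about 100-200 nM. Bound TF was detected with fluorescent anti-GST. Each ungapped 8-mer (which stands for itself and its reverse complement) is scored by the PBM enrichment score (E-score), a modified Wilcoxon-Mann-Whitney statistic from -0.5 to +0.5, computed with the Universal PBM Analysis Suite. Scale: above 0.35 generally sequence-specific binding.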

Sequence | PBM E-score
GGATAACA | 0.0228
ACAACCGG | 0.0327
TCAGCAGA | -0.0392
ATGACAGC | 0.199
AGGCGGTC | -0.166
GTTTATCA | 0.304
CGGTACGA | 0.291
GGGAGGCA | -0.284
ATAGTGAC | 0.35
ACCGTTGC | 0.0812
ACGACGGA | 0.251
AACGATCA | 0.24
ATAATGAC | 0.258
ATCACTGC | 0.32
CTACATAA | -0.118
TCGAGCAA | 0.1
CCTCCGTA | 0.116
TACGATCA | 0.208
GCATACGA | 0.0403
GCGGCACA | 0.112
AAGTGATA | 0.39
CCGAGTTA | 0.0322
ACGTACCA | 0.0604
ATAAACCA | 0.0453
GCAGGGAC | -0.131

Sequence | PBM E-score
ACACTCGA | -0.0221
GAGATCAC | 0.347
ATGATTGG | -0.094
GGGTGATA | 0.38
ATTAGTGC | 0.148
TGACGAAA | 0.349
AGTCACTG | 0.0546
GATCACAA | 0.26
GATTGTCA | 0.268
ATGTCATG | 0.349
AAACCTGC | -0.168
ATCCCGTA | 0.215
GGCTGCGA | -0.0617
CATCCTTC | 0.0215
AGGCGTTC | -0.191
AATCGTCC | 0.168
CATGATCG | 0.0839
TCTGATCA | 0.155
GCCTAGGA | -0.178
AATATATC | 0.139
AACACTAC | -0.0369
TGGTGGAA | -0.0333
CCGGAGCA | -0.291
CGACACGA | 0.298
GGATCACA | 0.00896

Sequence | PBM E-score
CGTAATAC | 0.303
GACGTATA | 0.249
CGAGCAAA | 0.179
ACGCACGT | 0.105
CGGACGAG | 0.191
ACTCTGAC | -0.0634
CATCCCCG | -0.108
AACAGCAC | -0.13
AAAGTGAG | 0.2
CGTATTGA | 0.307
CATCATGC | 0.128
ATGGGTTC | -0.0947
CGTGGGAG | 0.0501
CGATTGGA | -0.00974
ACCATAGA | -0.0622
CCGTACAC | 0.3
ACGTGACA | 0.355
AACAGTAT | 0.0291
TGAGAGCA | -0.0853
GGGTACGA | 0.0568
GTGATCAC | 0.386
CCGTACAA | 0.432
AATACGGT | 0.194
AGTGATAA | 0.445
GTATGTCA | 0.394

Sequence | PBM E-score
CCTACGAG | 0.163
ACTCCCAT | -0.029
CTCACTTA | 0.14
ACTTCAAG | 0.0326
CGATAATA | 0.326
GAGTGAGA | 0.0215
AGTCGTCC | 0.142
TCAGACGA | 0.305
ATCACCGG | 0.101
ATTATCAC | 0.434
ATCGTAAG | 0.108
CGTTCGAA | 0.311
AGCACGAA | 0.217
CTGACGAA | 0.239
GAGTAAAA | 0.0646
CGTGAGTC | 0.0135
AAATGGAC | 0.0432
AGAAGTGA | 0.243
CAGAGTAG | -0.205
CCAGGGGC | -0.331
ACGGGTGA | 0.32
AGTGACAA | 0.439
GATAGGAC | -0.123
ACCTAACC | 0.0492
GCCAGGCA | -0.186

Sequence | PBM E-score
CTCACTCA | 0.0709
CATTCGCA | -0.1
CAATACTG | -0.239
ATATCATA | 0.33
TCGCATAA | 0.205
CATGATCC | 0.00859
ATCTTATG | 0.0695
AGTGGCAG | -0.0869
GCACGAAC | 0.269
ACCGTAAG | 0.226
GATAGAAC | 0.0502
ACTCCACC | 0.032
CGGAGACG | 0.0614
AAATAATT | 0.212
GATCGCGC | 0.121
GCTAAAGC | -0.16
GATGATCC | 0.0853
CCATATCA | 0.163
GCCTTACC | -0.255
ACTTCGTG | 0.0796
ACGTTGGA | 0.142
CTGTACGC | -0.106
CTGCCGAC | -0.121
CGAGGTGA | 0.129
AAACGGTG | 0.129

Sequence | PBM E-score
GGTATTGA | 0.00996
AATTTACG | 0.0813
CGATGAGA | 0.19
AGCGTGAC | 0.186
TGTAACAA | 0.0346
ACACGTGA | 0.237
ATTTTTTA | 0.193
AAGGCTCG | -0.0968
AAGGACCG | -0.16
GGTGATAC | 0.186
GTTAACGA | 0.252
CCATTCGG | -0.0195
TCGACGCA | 0.113
CCGCCGTC | 0.334
CGTATCAG | 0.0845
GAGATATA | 0.147
GCGAGTGA | 0.137
GAGTATCC | 0.0845
GGTATAAC | 0.0343
GTCCTCAC | 0.0512
AGGGTGAA | -0.209
GTTCTTCA | 0.117
ACCTAATC | 0.111
AATCATAT | 0.191
ATGAACCC | -0.0465

Sequence | PBM E-score
GTGCCATA | -0.14
GCATCACC | -0.101
CTCCCGGA | -0.117
AATGACGA | 0.36
CTGAATCA | -0.0743
AAAGAGTG | -0.101
ATGGGGAA | -0.104
ATCGTGAC | 0.255
CGCACGAG | 0.156
GCACGATA | 0.355
AAACCGGT | -0.0782
CCATTTCC | -0.0246
CACCTCGC | -0.0945
AATAAGCG | -0.0622
ACGATAAA | 0.352
ATGATATC | 0.362
TCCCACGA | 0.326
ATGATACG | 0.305
GTTAGCGA | 0.32
TCCACGAA | 0.352
CTGGACCC | -0.279
TAGTACCA | -0.0108
CGTGTCAC | 0.327
TCACGTCA | 0.331
GGATAATA | 0.173

Sequence | PBM E-score
AGATATCT | 0.158
GATGATGC | 0.152
ACTCTATA | 0.145
CAAATCGC | -0.0589
AGATCACC | 0.311
CACGATAA | 0.296
CGTAAATA | 0.299
ATAAGTGG | 0.126
CTACACGA | 0.247
CGGCAGGC | -0.0216
AAAATGAA | 0.056
CCTGGCGA | -0.127
ACATACGA | 0.356
CCTGATAA | 0.1
ATCGTTTA | 0.321
CATGTACA | -0.0299
TGCGTACA | 0.0613
ACGAACCC | 0.0128
ACCACTAA | -0.0853
CGTTGATC | 0.247
TACGAAAA | 0.297
AAATTGGC | -0.0692
ACGACATG | 0.225
ACGACTAC | 0.329
GACGACGC | 0.3

Sequence | PBM E-score
ATAGTGAT | 0.436
GCCATTAA | 0.0468
AAACTCGC | -0.0402
GGTCACTA | 0.281
AGTCGTAC | 0.169
ACGACTCG | 0.144
GGACATCA | 0.215
ATGAGCGC | 0.0585
ATCACTAC | 0.375
ATGAGAAG | 0.117
AAGTGATG | 0.314
ATACTTTA | 0.094
CTGTCATC | 0.108
GCCCCTTA | -0.138
CCCCATGA | -0.167
ATGCTAAA | 0.0969
GTACGTAC | -0.0114
CATATCAG | 0.0515
CATTATCC | 0.262
